Data from PubChem BioAssay (NCI).
Compounds without any hit were thinned out: in the full panel of roughly 79,000, 15% have a hit. A number with no mark means an inactive call. Calls of active or inactive are those of the source. No stated cut-off is given here; in the data, active means growth inhibition above about 70%; inactive means the rest.

Assays:
[1] = NCI Yeast Anticancer Drug Screen. Data for the rad50 strain (AID 155);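 further: 0% = growth of vehicle-only cultures of the same strain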; conditions: S. cerevisiae rad50 strain growth inhibition; at 50.0 µM; active compounds read high
In short: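 A DNA repair-deficient yeast mutant serves as the test organism; compound-induced growth inhibition is calculated against vehicle-treated cells.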

[2] = NCI Yeast Anticancer Drug Screen. Data for the mec2-1 strain (AID 157); conditions: S. cerevisiae mec2-1 strain, at 50.0 µM, active compounds read high
In short: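 Readout is yeast growth inhibition, normalised to vehicle-treated controls, in the mec2-1 strain exposed to compound.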

[3] = NCI Yeast Anticancer Drug Screen. Data for the sgs1 mgt1 strain (AID 161);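 further: 0% = growth of cultures given vehicle only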; conditions: S. cerevisiae sgs1 mgt1 strain, at 50.0 µM, active compounds read high
In short: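 Compounds are added to genetically altered yeast, and growth is compared with cultures given vehicle alone to give percent inhibition.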

[4] = NCI Yeast Anticancer Drug Screen. Data for the cln2 rad14 strain (AID 165);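 further: 0% = growth equal to vehicle treated cultures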; conditions: S. cerevisiae cln2 rad14 strain, at 50.0 µM, active compounds read high
In short: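 Relative to vehicle controls, growth inhibition of compound-treated cln2 rad14 yeast was recorded.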

[5] = NCI Yeast Anticancer Drug Screen. Data for the bub3 strain (AID 167); conditions: S. cerevisiae bub3 mutant strain, at 50.0 µM, active compounds read high
In short: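 Inhibition values come from growth of compound-treated mutant yeast normalised to vehicle-treated controls.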

[6] = NCI Yeast Anticancer Drug Screen. Data for the mlh1 rad18 strain (AID 175); conditions: S. cerevisiae mlh1 rad18 strain growth inhibition; at 50.0 µM; active compounds read high
In short: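 Test agents were incubated with a yeast strain of defined genotype (DNA damage repair defect). Inhibition of growth was derived by comparison with vehicle-exposed cultures.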

| SMILES | growth inhibition [1] | growth inhibition [2] | growth inhibition [3] | growth inhibition [4] | growth inhibition [5] | growth inhibition [6] |
| --- | --- | --- | --- | --- | --- | --- |
| COc1cc(/C=C2\N=C(C)OC2=O)ccc1O | -2.8% | -6.5% | 5.7% | -65.5% | 2.95% | 2.05% |
| COc1ccc(NC(=O)CC/C(CC(=O)c2ccco2)=N/Nc2ccc([N+](=O)[O-])cc2[N+](=O)[O-])cc1 | 21.4% | -6.8% | -0.05% | 3.1% | 22.1% | 2.95% |
| O=C(O)CNC(=O)C(Cc1ccccc1)NC(=O)CNC(=O)C(CSC(c1ccccc1)c1ccccc1)NC(=O)C(CSC(c1ccccc1)(c1ccccc1)c1ccccc1)NC(=O)OCc1ccccc1 (centres undefined) | -0.75% | 27% | 23.4% | -17.2% | -9.55% | 44.1% |
| Cc1ccc(C(=O)OC2CCCC2)cc1 | 7.85% | -0.7% | 0.85% | -7.7% | -15.7% | 4.1% |
| O=[N+]([O-])c1cc(Br)ccc1N1CCCC1 | -8.7% | 4.2% | 4.05% | -11.7% | -2.3% | -6.85% |
| OCC1SC(O)C(O)C(O)C1O (centres undefined) | 28.2% | -5.55% | 11.8% | 10.7% | 25.1% | 19.6% |
| COC1CC(NC(C)=O)C(OC(C)=O)C(CN=[N+]=[N-])O1 (centres undefined) | 5.1% | 9.3% | 8% | -11.4% | -10.2% | 6.4% |
| CCCCCCCC(=O)OCC(=O)c1ccc(-c2ccccc2)cc1 | -24.8% | -1.6% | 2.85% | -28.6% | 11.5% | 3.1% |
| O=C(Nc1ccc(Cl)cc1)NS(=O)(=O)c1coc2ccccc2c1=O | 9.65% | 7.3% | -5.75% | 18.6% | 11.6% | 23.1% |
| CC(C)(C)c1cc(CCCCCCCC2(CCCCCCCc3cc(C(C)(C)C)cc(C(C)(C)C)c3)OC(COCCOCCCCCC#N)C(COCCOCCCCCC#N)O2)cc(C(C)(C)C)c1 (centres undefined) | 24.6% | -6.5% | -1.5% | -18% | 0% | 9.6% |
| Nc1nc(-c2ccccc2)nc(-c2ccccc2)n1 | -2.95% | -7.05% | -8.4% | -14.2% | -21.7% | -16.4% |
| CC1=CC(=O)C(C(O)(C(F)(F)F)C(F)(F)F)C(C)(C)C1 (centres undefined) | -37.1% | -38% | -5.45% | -23.8% | -4.95% | -6.9% |
| O=C(O)c1ccc(C(=O)C2CC(C(=O)O)CCC2S(=O)(=O)O)cc1 (centres undefined) | -10.1% | 11.8% | -19.8% | -30.6% | -0.4% | 17.1% |
| O=C(NN=C1c2ccccc2-c2ccccc21)C(F)(F)F | 87% (active) | 2.05% | 4.65% | 31.2% | 6% | 21.9% |
| NC(N)=NS(=O)(=O)c1ccc(NC(=O)c2cccc3c(N)c4ccccc4nc23)cc1 | 5.35% | 5.95% | -0.2% | 8.65% | -9% | -10.2% |
| CC1(C)OC(=O)C(=Cc2cccc3ccc4ccccc4c23)C(=O)O1 | 31.9% | 18.3% | 8.9% | -17.1% | 40.7% | 40.6% |
| CCC(=O)C1(N2CCOCC2)CCN(CCCC(=O)c2ccc(F)cc2)CC1 | -25.4% | -9.45% | -1.75% | 1.5% | -0.3% | 22.1% |
| O=c1[nH]nc(-c2ccccc2)n1-n1cccc1 | -9.25% | -26.1% | -5.95% | -3.6% | -12.3% | -6.25% |
| CC[C@H]1CN(C)[C@H]2Cc3c([nH]c4ccccc34)C(=O)C[C@H]1C2C(=O)OC (some centres undefined) | -0.35% | -0.95% | 6.95% | 12.6% | -1.65% | -35.9% |
| Cc1ccc(Cl)cc1NC(=O)Oc1ccc(C(C)(C)C)cc1Br | 54.3% | 57.1% | 11.7% | 1.5% | 19.9% | 60.2% |

| SMILES | growth inhibition [1] | growth inhibition [2] | growth inhibition [3] | growth inhibition [4] | growth inhibition [5] | growth inhibition [6] |
| --- | --- | --- | --- | --- | --- | --- |
| CC1(C)OC2COC3(CO)OC(C)(C)OC3C2O1 (centres undefined) | -2.2% | 20.6% | 15.4% | -65.5% | 15.2% | 17.4% |
| O=C(O)CCc1ccccc1CC(=O)O | 12.8% | -9.95% | -10.8% | -10.1% | -12.3% | 13.2% |
| COc1cccc(-c2cc(=O)c3cccnc3[nH]2)c1 | -49.4% | 3.25% | 28.8% | 7.45% | 26.6% | 13.9% |
| CC(C)(C)SC1C(O)C(CO)OC1n1ccc(Nc2ccccc2)nc1=O (centres undefined) | -17.9% | 10.8% | -24.6% | -15.8% | 1.55% | 4.65% |
| COc1ccc(CCCN2c3ccccc3Sc3ccccc32)cc1 | -6.1% | -3.35% | -21.2% | -23.9% | -19.9% | -5.7% |
| CCOC(=O)COc1cc(C)c2ccc(=O)oc2c1 | 3.9% | -1.35% | 10.8% | 8.45% | 6.4% | 29.1% |
| CC1=C(c2ccccc2)CON(c2ccccc2)C1 | -9.3% | -15.1% | -9.2% | -5.4% | 14.8% | -9.2% |
| COc1ccc(Cl)cc1/C=C\C=N\OCC(=O)O | 5.2% | 1.85% | 1.05% | -43.6% | -5.85% | 7.25% |
| CCOC(=O)C(=O)C(C(=O)OCC)C(C)C(=O)OCC (centres undefined) | 1.9% | -8.3% | 8.2% | -41.1% | 6.65% | -11.2% |
| CC1(C)Cc2ccccc2C1=O | 16.1% | -4.85% | 4% | -53.6% | -1.65% | -2% |
| C=CCS(=O)(=O)c1ccc(Cl)cc1 | 1.95% | 2.25% | -20.5% | -24.6% | 0.95% | -22.2% |
| C=CCN1C(=O)CC2[C@@H]3CCc4cc(O)ccc4C3CC[C@]2(C)C1=O (some centres undefined) | -0.65% | -12.7% | -7.6% | 22.8% | 8% | 1.25% |
| COC1(OC)CCC(OC)(OC)C(OC)(OC)C1(OC)OC | 4.75% | 8.1% | 11.7% | -4.2% | -16.2% | 2.75% |
| Nc1nc(-c2ccccc2)cc(-c2cc(-c3ccccc3)nc(N)n2)n1 | 12.8% | -8.35% | -18.9% | -1.5% | -5.95% | 10.3% |
| CO/C(=N\N=C\c1cccc(C(F)(F)F)c1)c1ccncc1 | 27.3% | 6.4% | -2.2% | -6.05% | 5.1% | 12.2% |
| CCOC(=O)/C(=C/n1c(=S)[nH]c2ccc([N+](=O)[O-])cc21)C(=O)c1ccccc1 | -7.55% | -44.8% | -12.9% | -1.35% | -16.7% | -4.65% |
| CC(=O)C(C)(C)O | 45.4% | -5.55% | 48.8% | -8.7% | 14.2% | 38.9% |
| CC(O)COc1ccc(Cl)cc1Cl (centres undefined) | 27.1% | -10.2% | 45.6% | 9.6% | 8.35% | 26.6% |
| C=C(C)C#CC(O)(C(=O)OC1CCN(C)CC1)C(C)C (centres undefined) | -7.95% | -14% | -21.1% | 7.2% | 20.9% | -22.1% |
